Screening data deposited in PubChem BioAssay by National Center for Advancing Translational Sciences (NCATS).
SNCA expr inh = reduces expression of the alpha-synuclein gene; Potency, µM (titrated, usually from 57.2 µM), for the others: top-dose activity change, negative = inhibition, hits mostly inhibitors; AID 1671194; actives 0.17% (n = 140,000); HEK-293 SNCA-luciferase knock-in, luminescence, 24 h;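 note: potency is the fitted concentration of half-maximal effect; plate controls were DMSO cells for no effect and cell-free wells for full effect; nearly all actives have a fitted effect of over 45% in size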
SNCA viab count = reduces viability of HEK-293 SNCA reporter cells | Potency, µM (titrated, usually from 57.1 µM), inactives show at the top dose activity change, negative = cytotoxicity, most hits filed as cytotoxic | HEK-293-SNCA-luc viability, GF-AFC fluorescence, 24 h | actives 0.12% (n = 150,000);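 note: potency is the fitted concentration of half-maximal effect; 0% = DMSO-treated cells and -100% = medium-only wells without cells; nearly all actives have a fitted effect of over 30% in size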
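Cytotoxicity counterscreen: after 24 h compound treatment of genome-edited SNCA-luciferase HEK-293 cells, live-cell protease substrate GF-AFC read by fluorescence after 30 min; activity scaled between DMSO (0%) and medium-only (-100%), curves Hill-fitted.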
KDM5B inhibitor = blocks human KDM5B histone demethylase activity. AID 1347165. KDM5B demethylase, FDH-coupled NADH fluorescence (FDH is formaldehyde dehydrogenase). Potency, µM (top dose mostly 57.7 µM), most hits filed as inhibitors. Q9UGL1. actives 2.6% (n = 220,000); note: potency is the fitted concentration of half-maximal effect; 0% is about no effect; nearly all actives have a fitted effect of over 70% in size
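KDM5BΔAP (200 nM final) in 50 mM HEPES pH 7.5, 0.01% Tween-20 was preincubated 10 min at RT with compound over a concentration range. Substrate mix (H3K4me3 12.5 µM, α-KG 25 µM, Fe²⁺, ascorbate, NAD⁺, FDH) was added, and NADH fluorescence change over 30 min gave dose-response curves.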
IP6K1 inhibitor = IP6K1 kinase inhibition | activity change, % (series mostly up to about 58 µM) | Q92551 | AID 1645851 | actives 0.81% (n = 140,000) | IP6K1 kinase, ADP-Glo luminescence, 2 h; hits give low values; in the data active = activity change below about -25%; note: % is set by controls: 0 for no effect and ±100 for the full control effect
Target sequence (Q92551 whole entry, looked up): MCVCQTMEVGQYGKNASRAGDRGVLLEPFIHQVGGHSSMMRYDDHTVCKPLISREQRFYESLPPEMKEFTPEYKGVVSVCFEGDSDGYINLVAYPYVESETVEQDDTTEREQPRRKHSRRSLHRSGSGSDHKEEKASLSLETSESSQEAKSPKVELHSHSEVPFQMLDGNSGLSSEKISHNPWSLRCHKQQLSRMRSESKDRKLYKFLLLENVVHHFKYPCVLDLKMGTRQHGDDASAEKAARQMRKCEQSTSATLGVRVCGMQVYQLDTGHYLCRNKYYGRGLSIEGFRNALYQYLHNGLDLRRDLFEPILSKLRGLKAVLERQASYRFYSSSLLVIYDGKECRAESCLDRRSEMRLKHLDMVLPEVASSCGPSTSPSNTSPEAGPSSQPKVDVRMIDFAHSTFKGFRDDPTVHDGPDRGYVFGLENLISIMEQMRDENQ
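ADP-Glo luminescence measures ADP made by human IP6K1 during a 2 h RT reaction with ATP/IP6 (mix at 1.3 mM/130 uM); top library doses 57.5 and 19.1 uM final.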
Starred values were filed as active, the others as inactive; [ ] = remark or other dose. The list is not random: actives were taken first. Their share in the collection is about 3%. Unless noted, calls come from the whole dose curve; as a rule, active = well fitted curve in the direction sought with a large enough effect; inconclusive = small, poorly fitted or top-dose-only effect, or another doubt; inactive = no such curve, though single readings can be large; an effect the other way counts as inactive or inconclusive.

Results for O=C(NCCc1ccc(Cl)cc1)c1cn2cc(-c3ccc(F)cc3)sc2n1 ?
SNCA expr inh: -11.2%; SNCA viab count: -5.3%; IP6K1 inhibitor: 4.8

How did COc1ncccc1-c1cnc2[nH]cc(CC(=O)Nc3ccncc3)c2c1 do in these assays?
SNCA expr inh: 31.7%[87.6 µM]; SNCA viab count: -16.5%[87.6 µM]; KDM5B inhibitor: 39.8µM*; IP6K1 inhibitor: -22.9

What do the screens show for `COc1ncccc1-c1cnc2[nH]cc(CC(=O)Nc3ccccc3C)c2c1`?
SNCA expr inh: 18.8%[87.6 µM]; SNCA viab count: -12.5%[87.6 µM]; KDM5B inhibitor: inconclusive; IP6K1 inhibitor: -7.2

How did O=C1NC2(CCN(Cc3ccsc3)C2)COc2ccccc21 (stereo unspecified) do in these assays?
SNCA expr inh: 33.6%[87.6 µM]; SNCA viab count: -4.1%[87.6 µM]; KDM5B inhibitor: 35.5µM*; IP6K1 inhibitor: 23.4

Results for COc1ccc(-c2cnc3[nH]cc(CC(=O)Nc4cccnc4)c3c2)cc1 ?
SNCA expr inh: 46.4%[87.6 µM]; SNCA viab count: -21.8%[87.6 µM]; KDM5B inhibitor: 39.8µM*; IP6K1 inhibitor: -23.6

What do the screens show for `COc1ccc(-c2ccc3nnc(CNC(=O)C(C)Oc4ccccc4)n3n2)cc1` (stereo unspecified)?
SNCA expr inh: -6.0%; SNCA viab count: 3.6%; KDM5B inhibitor: 31.6µM*; IP6K1 inhibitor: -8.9

How did COCCNC(=O)c1ccc2c(c1)N(C)C(CC(=O)NCC(C)(C)C)CO2 (stereo unspecified) do in these assays?
SNCA expr inh: -20.5%; SNCA viab count: 9.9%; KDM5B inhibitor: 28.2µM*; IP6K1 inhibitor: 5.6

What do the screens show for `O=C(NC1CCCCCC1)c1nc2sccn2c1-c1ccncc1`?
SNCA expr inh: 25.6%[87.6 µM]; SNCA viab count: -24.2%[87.6 µM]; IP6K1 inhibitor: 13.8

What do the screens show for `Cn1nc(C2CCCC2)cc1NC(=O)c1cccc(Br)c1`?
SNCA expr inh: 3.1%; SNCA viab count: -7.6%; IP6K1 inhibitor: -5.1

What do the screens show for `C[S+](=O)([O-])c1ccc(-c2nc(C(=O)NCCc3ccc(Cl)cc3)n3ccncc23)cc1`?
SNCA expr inh: -14.5%; SNCA viab count: 5.2%; KDM5B inhibitor: 79.4µM*; IP6K1 inhibitor: -6.2

How did O=C(NC1CCCN(c2ccc3nnc(-c4ccccc4)n3n2)C1)C1CCCC1 (stereo unspecified) do in these assays?
IP6K1 inhibitor: 4.3

How did O=C1c2cc(N3CCOCC3)nc(-c3ccccc3F)c2CN1CC(F)(F)F do in these assays?
SNCA expr inh: -7.6%[87.6 µM]; SNCA viab count: -10.4%[87.6 µM]; KDM5B inhibitor: 31.6µM*; IP6K1 inhibitor: 5.4

How did O=C(c1ccccc1Cl)N1CCCC2(C1)Nc1cccnc1NC2=NC1CCCC1 (stereo unspecified) do in these assays?
SNCA expr inh: 6.4%; SNCA viab count: 2.0%; KDM5B inhibitor: inconclusive; IP6K1 inhibitor: 2.6

How did c1ccc(-c2nnc3ccc(NC4CCCCC4)nn23)nc1 do in these assays?
SNCA expr inh: 10.1%[87.6 µM]; SNCA viab count: -0.7%[87.6 µM]; KDM5B inhibitor: inconclusive; IP6K1 inhibitor: -13.3

How did Cc1cn2nc(C(=O)NC3CCCC3)cc2c(N2CCCC2)n1 do in these assays?
SNCA expr inh: 19.1%; SNCA viab count: 9.0%; KDM5B inhibitor: inactive; IP6K1 inhibitor: -15.9

How did Cc1cc(CNC(=O)c2cc(-c3ccnn3C)cc3c2OCCN3C)no1 do in these assays?
SNCA expr inh: -3.3%[87.6 µM]; SNCA viab count: 2.0%[87.6 µM]; KDM5B inhibitor: inconclusive; IP6K1 inhibitor: -1.6

Results for COc1ccc(-c2ccnc3nc(-c4cccs4)nn23)c(F)c1 ?
SNCA expr inh: -6.1%; SNCA viab count: 2.1%; KDM5B inhibitor: 14.1µM*; IP6K1 inhibitor: 2.5

What do the screens show for `CCOc1nccnc1NC1CCN(C(=O)c2cccs2)CC1`?
SNCA expr inh: 23.2%; SNCA viab count: 1.8%; KDM5B inhibitor: inconclusive; IP6K1 inhibitor: -4.6

Results for O=C(N[C@H]1CCN2C(=O)c3cc(-c4ccsc4)ccc3NC(=O)[C@@H]2C1)c1cccs1 ?
SNCA expr inh: -5.8%; SNCA viab count: -4.6%; KDM5B inhibitor: 22.4µM*; IP6K1 inhibitor: -11.2

Results for COc1ccc(-c2cn3c(n2)sc2cc(C(=O)NCc4cccs4)ccc23)cc1 ?
SNCA expr inh: 133.0%; SNCA viab count: -7.1%; KDM5B inhibitor: inconclusive; IP6K1 inhibitor: -3.3

How did Cn1ncc2c(C(=O)NCc3cccs3)cc(-c3ccccc3)nc21 do in these assays?
SNCA expr inh: inconclusive; SNCA viab count: 4.7%; IP6K1 inhibitor: -4.1

What do the screens show for `Cc1noc(C)c1-c1ccc2c(n1)CN(Cc1ccc(C(F)(F)F)cc1)C(=O)CO2`?
SNCA expr inh: 6.6%[87.6 µM]; SNCA viab count: 8.2%[87.6 µM]; KDM5B inhibitor: inactive; IP6K1 inhibitor: -6.0

How did O=C(c1nc(-c2cccc(C(F)(F)F)c2)c2ccccn12)N1CCOCC1 do in these assays?
SNCA expr inh: 1.0%; SNCA viab count: 4.5%; KDM5B inhibitor: 28.2µM*; IP6K1 inhibitor: -12.9

What do the screens show for `CCCCCNC(=O)c1cc(-c2cccc(F)c2)nc2c1cnn2C`?
IP6K1 inhibitor: 9.6

Results for CN(C)C[C@@H]1CN(C)C[C@H]1NC(=O)c1nn(C)c2ccccc12 ?
SNCA expr inh: 0.2%; SNCA viab count: 3.4%; KDM5B inhibitor: 31.6µM*; IP6K1 inhibitor: 7.1

What do the screens show for `Cc1ccc(-c2ccc3nnc(CNC(=O)CSc4ccncc4)n3n2)cc1`?
SNCA expr inh: 4.0%; SNCA viab count: 0.2%; KDM5B inhibitor: 28.2µM*; IP6K1 inhibitor: -10.7

What do the screens show for `CC(C)(C)C(=O)N1CCN(Cc2ccccc2-c2cccnc2)CC1`?
SNCA expr inh: -0.3%[87.6 µM]; SNCA viab count: -4.7%[12.5 µM]; IP6K1 inhibitor: 11.5

How did Cc1ccc(Nc2ccnc(N3CCC(NC(=O)c4ccccc4Cl)CC3)n2)cc1 do in these assays?
SNCA expr inh: 12.7%; SNCA viab count: -16.5%; IP6K1 inhibitor: -11.9

Results for COc1ccc(CC(=O)NCCNC(=O)c2cccc(-c3ccc(C(F)(F)F)cc3)c2)cc1 ?
SNCA expr inh: 12.9%; SNCA viab count: -19.3%[12.5 µM]; IP6K1 inhibitor: -13.7

Results for O=C(NCC1CC1)c1ccc2nccn2c1 ?
SNCA expr inh: 36.8%[87.6 µM]; SNCA viab count: -8.8%[87.6 µM]; IP6K1 inhibitor: 14.1

Results for CCn1c(CO)nnc1C1CC(NC(=O)c2[nH]c3ccc(OC)cc3c2C)C1 (stereo unspecified) ?
SNCA expr inh: 6.6%; SNCA viab count: 2.6%; KDM5B inhibitor: 28.2µM*; IP6K1 inhibitor: 54.5

How did COc1ccccc1-c1nc2cnccn2c1NCCC(=O)N1CCc2ccccc21 do in these assays?
SNCA expr inh: 19.6%; SNCA viab count: 18.7%; KDM5B inhibitor: 28.2µM*; IP6K1 inhibitor: 2.9
